Data published in ChEMBL document CHEMBL4513216, “Probing the Open Global Health Chemical Diversity Library for Multistage-Active Starting Points for Next-Generation Antimalarials” (ACS Infect Dis, 2020).
Among all 65,000 compounds or so, about 2,100 (3.2%) showed an effect of 50% or more. The median lay at about -52%. The entries come from a sample that favours strong results as a whole.

tested on: Plasmodium falciparum; test: Screen against P. falciparum Asexual Blood Stage (ABS), at 5uM; format: functional, Dd2; conditions: tested at 5 uM

Compound | INHIBITION [%]
CC(C)c1cc(N2CC[C@H](F)C2)n2nccc2n1 | 70.9
COC(=O)N1CC2(CCNCC2)c2cc(Cl)ccc21 | 13.1
O=C(Nc1cc(C(F)(F)F)c[nH]c1=O)C1CCCN1 (configuration not stated) | -151
CCN(CC)CCNC(=O)c1ccc(-n2ccc3ccccc32)s1 | 90.5
Cc1n[nH]c2c1C(c1ccc3c(c1)OCO3)SCC(=O)N2 (configuration not stated) | -22
COc1ccccc1C1SCC(=O)Nc2n[nH]cc21 (configuration not stated) | -117
c1cc(CN2CCN(Cc3ccon3)C3(CCCCC3)C2)no1 | -126
c1cncc(CO[C@H]2CC[C@H]3[C@@H]2OCCN3C2CCOCC2)c1 | -57.8
CCC(O)CN1CCN(C(=O)Cc2cc(C)ccc2OC)CC1 (configuration not stated) | -68.2
Cc1ccc(C(=O)N2C[C@@H]3OCCN(CC4CCCC4)[C@@H]3C2)cn1 | -30
Cc1cccc(C)c1Nc1noc2c1CN(C(=O)c1c[nH]nc1C)CC2 | 93
O=C1C[C@H]2[C@@H](CCN2Cc2ccccn2)N1CCN1CCOCC1 | 27.7
Cc1cc(C(F)(F)F)nc(N2CCN3CCCC3C2)n1 (configuration not stated) | -144
O=C(c1ccsc1)N1CCN2C[C@H](OCc3ccccn3)C[C@H]2C1 | -131
Cc1cnn(CCNCc2ccccc2OCc2cccnc2)c1 | 71.5
Cn1ncc(NCc2cccc(OCC(F)(F)F)c2)c(Cl)c1=O | -44.7
COC(=O)c1ccc(C2SCC(=O)Nc3c2cnn3C2CCCC2)cc1 (configuration not stated) | -86.9
CC(C)c1cc(N2CCC3(CC2)CN(C)CCN3C)ncn1 | -11.3
CCCN1CCN(C(=O)c2cnccc2C)[C@H]2CS(=O)(=O)C[C@H]21 | -12.9
COc1ncccc1CN1CC[C@H]2O[C@H](c3nnc(C)o3)CC[C@H]21 | -73.1
CNCC[C@H]1CC(C)(C)Oc2ccc(OCC3CC3)cc21 | 76.1
COc1cccc(CN(C)Cc2[nH]c3ccccc3c2C)c1O | 88.7

Compound | INHIBITION [%]
Cc1c(-c2ccccc2)nc2c(c(C)c(C)n2CCN(C)C)c1N | 80.1
COc1ccc(C[C@H]2CNCC[C@@H]2OC)cc1 | 78.3
O=C(Nc1ccccc1)C1=NOC2(CCCNC2)C1 (configuration not stated) | -22.7
Cc1ccc(CN2CC[C@H]3NC(=O)CC[C@@H]32)o1 | -34.6
CCN1CCCC(CNC(=O)C2(c3cc(C)cc(C)c3)CCC2)C1 (configuration not stated) | 75.8
O=S(=O)(NC1CCC12CCN(CC1CC1)CC2)c1ccccc1 (configuration not stated) | 71.2
Cn1cc(C2SCC(=O)Nc3c2c(=O)[nH]n3C2CCOCC2)cn1 (configuration not stated) | -57.4
CCCN1CCN(C(=O)Cc2nc(-c3ccco3)oc2C)CC1 | -36.9
Cc1n[nH]c2c1C(c1cc(F)cc(F)c1)SCC(=O)N2 (configuration not stated) | -23.5
CCCc1nc(N2CCCN3CCC[C@H]3C2)c2cnn(C)c2n1 | -7.45
O=C1[C@H]2CN(Cc3ccoc3)C[C@H]2CN1Cc1ccncc1 | -110
c1cnc(N2C[C@H]3CN(CC4CCOC4)C[C@H]3C2)nc1 (some centres not stated) | -53
CC1CCN(CCNCc2cc(-c3ccccc3)cn3nnnc23)CC1 | 70.1
Cc1noc(C)c1CN1CCCC2(CCN(C(=O)C3CC3)C2)C1 (configuration not stated) | 12.9
N#Cc1cccc(S(=O)(=O)Nc2c(F)cccc2N2CCCC2)c1 | 74.1
CCCc1nc(N2CCCC3(CCNC3)C2)c2cnn(C)c2n1 (configuration not stated) | -53.5
CC(=O)N1CCOCC2(CCCNC2)C1 (configuration not stated) | -96.3
CC(C)N1CCC(NCc2cccnc2N(C)Cc2ccccc2)CC1 | 84.1
COCCN(C)Cc1cc(Cl)ccc1OCC(O)CN1CCCCCC1 (configuration not stated) | 83.9
c1cncc(OC[C@]23COC[C@H]2CN(C2CCOCC2)C3)c1 | -10.4
Fc1ccc(CN2CCC3(CC2)CCN(Cc2nccs2)CC3)cc1 | 86.6
CCCC(=O)NS(=O)(=O)c1ccc(C#N)c(C(F)(F)F)c1 | -56

Compound | INHIBITION [%]
NC(=O)CC1CC2(CCNCC2)c2cc(F)ccc21 (configuration not stated) | -82.7
O=C(c1ccccc1F)N1CC2(CCNCC2)c2cc(Cl)ccc21 | 77
O=C(CC1[C@H]2CN(Cc3ccncc3)C[C@@H]12)N1CCCC1 (some centres not stated) | -109
Cc1ccc(CN(c2cc(C)nc3nc(C(F)(F)F)nn23)C2CC2)cc1 | 94
CCc1nc(-c2ccc(NC(=O)N3CCC4(CC3)OCCO4)cc2)no1 | 30.5
Cc1nc(C2CCNCC2)cc(N(C)Cc2cc3cc(F)ccc3[nH]2)n1 | 75.9
CCc1noc(C(C)N2CCNCC2)n1 (configuration not stated) | -31.4
Cc1n[nH]c2c1C(c1ccc(O)cc1)SCC(=O)N2 (configuration not stated) | -12.2
C[C@@H]1C[C@H]2CN(Cc3nccs3)C[C@H]2O1 | -77.8
O=C(CC1CC1)N1C[C@H]2CCN[C@H]2C1 | -62.6
Cc1cc(CN2CCN3C[C@H](c4ccccc4)[C@@H](CO)[C@H]3C2)on1 | -81.4
CC(C)(C)C(=O)NCCNCc1ccc(Cl)c2cccnc12 | 77.7
O=C(N[C@H]1CN[C@H]2CCCO[C@H]21)c1ccno1 | -87.2
Cc1cccc(CN2CC[C@H]3OCC[C@@]3(C(=O)N3CCCO3)C2)n1 | -77.9
O=C(c1[nH]c2ccc(Cl)cc2c1Cl)N1CCC2(CC1)OCCO2 | -37.1
CC[C@@H]1N(Cc2ccccn2)CCC[C@]12CCC(=O)N2CCOC | -116
CN1CCCC2(CCN(C(=O)c3ccncc3)C2)C1 (configuration not stated) | -62
O=C1N(c2ccsc2)CCC12CCCN(Cc1ccccn1)C2 (configuration not stated) | -30.2
Cc1nocc1C(=O)N1CCOC2(COCCN(C(C)C)C2)C1 (configuration not stated) | -62.3
COCC(=O)N1CC[C@H]2[C@H]1CCN2CC(C)C | -34.8
FC(F)(F)c1ccc2nc([C@H]3CCN(C4CCCCC4)C3)[nH]c2c1 | 83.6
Cc1cccc(CN2CCCC(O)(CNCc3ncccc3C)C2=O)c1 (configuration not stated) | 82.1

Compound | INHIBITION [%]
O=C1N(Cc2cccnc2)C[C@H]2CN(C3CCOCC3)CCN12 | -55.6
O=C(NCc1ccccn1)[C@@H]1COC[C@H]2CNC[C@H]21 | -8.97
CC(O)CN1CCC(CNCc2ccc(OC(F)(F)F)cc2)CC1 (configuration not stated) | 86.9
COC[C@H](C)Nc1cc(C)c2ccc(SC)cc2n1 | 75.5
COCCN1CCO[C@@H]2CN(S(=O)(=O)c3cccnc3)C[C@@H]2C1 | -76.3
COc1cccc([C@@H]2CCN(Cc3c[nH]c(C)n3)C[C@H]2O)c1 | -35.2
COCCNC(=O)C[C@@H]1COC[C@H]2CN(Cc3cccnc3)C[C@@H]12 | -103
NC(Cc1nc(-c2ccccc2)no1)c1ccccc1 (configuration not stated) | -253
CC(=O)N1CCN([C@@H]2CN(C(=O)Cc3ccccc3C)C[C@H]2O)CC1 | -146
Cc1ccc(C(=O)N2CC[C@H]3[C@H]2CCN3CC2CCOCC2)cn1 | -131
c1ccc(NC[C@@H]2CCC[C@@H]3CN(Cc4cc[nH]n4)C[C@@H]32)nc1 | -29.8
Cn1cc(CN2CCCC(CCc3ccc(F)cc3F)C2)cn1 (configuration not stated) | 89.3
Cn1ncc2c(N3CCCC4(CCNC4)C3)nc(C(C)(C)C)nc21 (configuration not stated) | 38.2
CCCN(C)CC1CCN(c2ccc(Br)c(C)n2)C1 (configuration not stated) | 73.7
C[C@H](N)Cn1nc(-c2cccs2)oc1=O | -106
Cc1cccc(CN2CCCC23CCNC3)n1 (configuration not stated) | 15.6
c1ccc(O[C@H]2CC[C@H]3[C@H]2OCCN3Cc2nccs2)nc1 | -64.9
COc1ccc(CCN)cc1-c1ccc(O)cc1 | 85.6
CN(CC1CCN(CCO)CC1)CC(O)c1ccc(F)c(F)c1 (configuration not stated) | 76.5
CCOC(=O)CN1C[C@@H]2OCCN(c3ncc(F)cn3)[C@@H]2C1 | -17.5
Cc1ccc(N2CC[C@@H]3CN(Cc4cc[nH]n4)C[C@@H]3C2)nn1 | -19.6
O=C(C1CCC1)N1CCC2(CCNCC2)C1 | -39.1

Compound | INHIBITION [%]
CN(C)[C@@H]1CCN(C(=O)Cc2ccc(F)cc2)[C@H]1Cc1cnn(C)c1 | -2.98
Cc1noc(C)c1CN1CCCC2(C1)CN(c1nncs1)CCO2 (configuration not stated) | -18.9
Fc1ccc(Cc2cnc(C3CCCN3)cn2)cc1 (configuration not stated) | 45.6
COc1cc2nc(NCc3ccc(C)nc3)nc(N)c2cc1OC | 90.6
Clc1cccc2c3c([nH]c12)CCN(Cc1cc2n(n1)CCCNC2)C3 | 89.7
O=C1CSC(c2ccncc2)c2c(n(C3CCOCC3)[nH]c2=O)N1 (configuration not stated) | -84.2
Cc1nc(CN2CCN3C[C@H](Oc4cncnc4)C[C@H]3C2)cs1 | -50.1
CCCN1CCN(C(=O)c2ccc(Cl)cn2)[C@H]2CS(=O)(=O)C[C@H]21 | -54.2
Cc1cccc(CN2CC[C@H]3[C@H]2CCN3C(=O)c2cnn(C)c2)n1 | -5.92
Cc1noc(C)c1CN1CC[C@@H]2O[C@H](COCC(C)C)CC[C@@H]21 | -31.3
O=C(C1CC(=O)N(c2ccccc2Br)C1)N1CCC2(CC1)OCCO2 (configuration not stated) | -113
CN1CC[C@H]2[C@H](C[C@@H](CN3CCCC3)N2c2nccs2)C1 | 73.7
CC[C@H](C)[C@@H](CO)NC(C)Cc1ccc(F)cc1 (some centres not stated) | 41.2
CC(C)N1CCOCC2(CN(Cc3ccccn3)CCO2)C1 (configuration not stated) | -62.4
c1cnc(Nc2ccc(C3CCCCN3)cn2)cn1 (configuration not stated) | 13.6
CC(Cn1cccn1)NCc1cccc(C#N)c1 (configuration not stated) | -46.4
Cc1cnn(CC(C)NCc2ccncc2)c1 (configuration not stated) | 0.596
COc1ccc(F)cc1C(=O)C1CCCN(Cc2cnc(C)s2)C1 (configuration not stated) | -29
CCn1ccnc1CN1CCNCC1C (configuration not stated) | -43.7
